The full ranking holds about 25,000 sequences; the median of “ln(normalized median fluorescence intensity)” is about 9.3, and the highest 2% start at about 10. The sample as a whole holds a higher share of the highest values than the screen did.
The sequences below were run on PF3D7_0420300 AP2 domain 1 (GST-tagged) (assay: gcPBM binding intensity (ln(normalized median fluorescence intensity)); higher = stronger DNA binding).
Outline: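 Each value is the highest Masliner-normalised natural-log median intensity across replicate spots of either orientation of a probe. The probes were primer-extended double-stranded 36-bp intergenic genomic sequences on an Agilent 4 × 180k array, alongside negative controls, exposed for 1 h to GST-tagged P. falciparum DNA-binding domains expressed in E. coli. Bound protein was picked up with Alexa488 anti-GST antibody and scanned at 488 nm.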

Sequence	gcPBM binding intensity (ln)
CTTTTTTTTTTGTATTGTACTTTATTTTTACATCGT [XGTACX_site2918]	9.65
AAAAAAAAAATATACACACACACATACCCATAAATA [CACACA_site5981]	9.99
AAAAAGAAAAAAAACACACACAAATATAAATAAATA [CACACA_site1183]	9.98
CATACATACAAACACACACACATATAAATACATACA [CACACA_site4625]	10.2
ATTCATATGAAACACACACACACACCCATAAAAAAA [CACACA_site3246]	10.1
ATTTATGAAAAATGTACACACATCAAATGCTTATAT [CACACA_site4068]	9.42
CCTATAAATGCATTCACACATATATATTTATATTAT [CACACA_site6086]	9.26
TTAAACTTGAGACACACACACACACGGATATAAAAA [CACACA_site6495]	10.2
ATATGTAGAATAAAAAAAAAAAAAAAAAAAAAAAAT [CACACA_negctrl_site621]	9.39
AACACAGATAAATTAACACACACACCCATATATATA [CACACA_site9310]	10.1
TATGAAGAAAAGAATTGTACGATGTTTATTTTGTAT [XGTACX_site8614]	9.22
CATATACACGAACACACACACATATATATATATATA [CACACA_site4437]	9.84
TAGAAGCATGGACACACACACATACATACCCATACA [CACACA_site4916]	10
ATACTAAATGAACACACACACATATAGATTTATAAC [CACACA_site6200]	10.2
ACAGAAAAAAAACACACACACATAATATACATACAT [CACACA_site1932]	10.2
AATAAACATAAATACACACACAAAAAAAAAAACATA [CACACA_site4396]	10.3
AATCAAAACATTAAAAAGAAAAAATATATATATATA [CACACA_negctrl_site366]	9.03
AGAATGGTTTATAAAGGTACGTAATTTTTAATTTTA [XGTACX_site383]	9.06
ATAATGAAAACAAGCACACATACATAAAATAAAATA [CACACA_site3257]	9.86
TGTAAATTTGGCATCACACATAAATAAACATATAAA [CACACA_site4497]	9.4

Sequence	gcPBM binding intensity (ln)
TATACACCCTAAAATACACACACACCCACCCATATA [CACACA_site9380]	10.3
TTATTAACCTAAATTAGTACATATAATATAAAAAAT [XGTACX_site8661]	9.18
TACATAAATACATACATACACACATATATATATATA [CACACA_site2105]	9.56
CCATAAAACTATAATACACACATATAGATTAACATA [CACACA_site7849]	9.7
TATATATATATTTTAACACACACATATATATATTTA [CACACA_site8892]	9.63
CGTTTTCTATATCATTGTACATATTCATGTGTAAAT [XGTACX_site2741]	9.24
AATTAATAACAAAATAAACACACATATATAAATACA [CACACA_site8456]	9.84
ATTTATTCATTTGGGTGTACTATTTAAAAAAAACAA [XGTACX_site498]	9.18
AAAAAAAATTTTAATTGTACAAAAAAAAAAAATATA [XGTACX_site2259]	8.91
TATAGATACATATACACACACACACCCACATATATA [CACACA_site3436]	10.2
AAAAAAAAAAAACATACACACAAATATATACATACA [CACACA_site4011]	9.89
TATATAAAAAATTCAATACACACCATATATAAATAT [CACACA_site3987]	9.66
CACTAAAATAAACACACACACACACCGATATATATA [CACACA_site9379]	10.3
TGTAATAATCTTCATTTCTTTTTTTTTTTTTTTTGT [CACACA_negctrl_site1388]	8.96
TAAACATACCTATACACACACACACGCACACGCACA [CACACA_site6372]	10.3
TAAAAAAAAAAAAAAACACACATATAAATATTTATA [CACACA_site6702]	9.45
TTTACATATTTATATACACACTTTTGCGTGCGTGGT [CACACA_site6647]	9.21
ATATTTCATCTAGCTACACACATATAATAAATTATT [CACACA_site4094]	9.53
AATTTAAAAGAAAAAGAAAAATAATAAACAGAAGCA [XGTACX_negctrl_site503]	9.68
TATATAAATGGACACACACACACCTTATAATTATTA [CACACA_site6093]	10.2

Sequence	gcPBM binding intensity (ln)
ATAATACACAAGCACACACACACACGGATATTTATA [CACACA_site6714]	10.3
AAAAATTTGGCATACACACACACACCGACACAGACA [CACACA_site4489]	10.1
CATAAATACAAATATACACACATATTTATATTTATA [CACACA_site7277]	9.54
ATATAAAATAGACACGCACACAAAAAAAAAAAAAAA [CACACA_site3522]	9.5
TACATACAGAAACACACACACACATATATATATATA [CACACA_site2919]	10
AAAAAAAAAAAAAGTACACACATACATATAAATATA [CACACA_site8533]	9.72
AAAAAAAAAAGACACACACACAAATACAAATACATA [CACACA_site6334]	10
AGTATACGCAGACACACACACACATATATATATATA [CACACA_site1735]	9.98
TGAAAAAAGAAAAATACACACATATAACATAATATA [CACACA_site7126]	9.83
AAAAACTATTGTAGGACACACAAAATTCCAATTTTA [CACACA_site1701]	9.41
AAAAAAAACAGACACACACACATAAATATAAATAAA [CACACA_site6214]	9.96
AAAAAAAAAAAAAACACACACACACGCACATATACA [CACACA_site7288]	10.2
AAAAAAAAAAAAAACACACACATACACCCAAAAATG [CACACA_site4223]	9.84
GGTGGTGGTGGGTGGGTGCTTCTATTATTATATTAT [GTGCAC_site9391]	10.7
TCTTAAAAAATAGGGACACGTAAATATAATATATAA [CACACA_negctrl_site554]	9.4
ACCCATAAAAAGGATACACACACACCCACCCATATA [CACACA_site8205]	10.4
CACAAAAATAAACACACACACATATATATTTATTAT [CACACA_site5923]	10.2
TACACGCAGAAACACACACACACACCCATATATATA [CACACA_site637]	10.3

Reference: the supplement of paper PMC11417369
